Calb FLC: affects C. albicans growth with fluconazole; 300,000 compounds, 0.57% hits; C. albicans CaCi-2 (fluconazole-resistant clinical isolate) + fluconazole, Alamar Blue growth, 48 h; growth inhibition, % (test concentration not listed);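 active means growth inhibition above about 58% in most replicates, limit read from the data, passing the limit was not always enough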;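 further: all wells also contain fluconazole at 8 µg/ml as a sub-toxic cotreatment; 0% = median of DMSO wells and 100% = median of geldanamycin control wells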
Jurkat NFkB inh: inhibitors of the PMA/ionomycin-induced NF-kB reporter in Jurkat cells; PMA/ionomycin-induced NF-kB luciferase reporter, luminescence; inhibition, % at 4 µM; 330,000 compounds, 0.53% hits; AID 435003; in the data active means inhibition above about 50%
Shn3 inh set2: Schnurri-3 reporter inhibition in Clone20 osteoblasts; Clone20 osteoblast Shn3 3'UTR firefly luciferase, 24 h; inhibition, % at 12.5 µM; 360,000 compounds, 0.52% hits; AID 588674;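 active means mean inhibition of at least 75% with every replicate also reaching 75%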;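 further: 0% = median of neutral control wells and 100% = pilot-screen positive control compound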
697 NFkB inh: lowers PMA/ionomycin-induced NF-kB signal in 697 B cells | 330,000 compounds, 0.33% hits | 697 B-cell NF-kB luciferase reporter, 16 h | AID 435022 | inhibition, % at 4 µM; in the data active means inhibition above about 35%
Beta apoptosis: blocks beta cell apoptosis. INS-1E cytokine-induced death, ATP luminescence, 48 h; percent of positive-control rescue, neutral wells zero. protection from apoptosis, % (concentration not given with the values). 300,000 compounds, 0.8% hits. AID 435005;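 active means Every replicate reaches about 75%, or at least half do and their mean reaches it too, limit read from the data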;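 further: 0% = cytokine-treated negative control wells and 100% = positive control rescue; higher means more ATP so stronger rescue from cytokine killing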
Jurkat NFkB conf: inhibitors of the PMA/ionomycin-induced NF-kB reporter in Jurkat cells, retest. inhibition, % at 4 µM. AID 435020. shares compounds with Jurkat NFkB inh. Jurkat NF-kB luciferase, 16 h. 2,700 compounds, 27% hits;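 active means inhibition reaching about 45% at 4 µM in either replicate, limit read from the data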;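 further: plate controls were PMA/ionomycin stimulated DMSO wells for no effect and unstimulated DMSO wells for full effect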
Starred values were filed as active, the others as inactive; x = not tested or not shown. Sampled rows, rich in hits. Any-hit rate of the full collection: about 2%.

SMILES	Calb FLC	Jurkat NFkB inh	Shn3 inh set2	697 NFkB inh	Beta apoptosis	Jurkat NFkB conf
O=S(=O)(/C=C/C=C/S(=O)(=O)c1ccccc1)c1ccccc1	x	x	98*	x	x	x
CCN(C1CCCCC1)S(=O)(=O)CCNC(=O)c1ccc2c(c1)OCO2	-6	1	0	7	1	x
O=[N+]([O-])c1ccc(N2CCN(c3cccc(Cl)c3)CC2)cn1	-49	53*	-12	10	-5	-12
COc1ccc(C)cc1NC(=O)CO/N=C(\N)CC(=O)NC1CCCCC1	x	-8	-55	7	-3	x
O=c1ccnc(SCCc2ccc([N+](=O)[O-])cc2)[nH]1	-7	-12	28	-12	-1	x
Cc1c(C(=O)OC2CCCC2)[nH]c2c1C(=O)CC(c1ccco1)C2 (stereo unspecified)	5	67*	90*	-32	43	57*
COc1cc(C2=NOC(C(=O)NCc3cccs3)C2)cc(OC)c1OC (stereo unspecified)	1	50*	15	-67	13	36
COc1ccc(/C=N/NC(=O)COc2ccccc2-c2ccccc2)cc1	-6	56*	-28	20	32	47*
COC(=O)C1Cc2c([nH]c3ccccc23)CN1 (stereo unspecified)	0	53*	7	-8	4	8
CN(C)c1ccc(C2C=C(c3ccc(Cl)cc3OC(F)F)Nc3ncnn32)cc1 (stereo unspecified)	-17	61*	5	2	11	15
CC(Sc1nc2ccccc2c(=O)n1CC1CCCO1)C(=O)N(C)Cc1ccccc1 (stereo unspecified)	-5	-2	-6	-19	-2	x
CCC(=O)c1ccc(OCC(=O)Nc2ccccc2N2CCCCC2)cc1	-3	51*	-3	-11	0	11
Oc1ccc2ccccc2c1C1Nc2cccc3cccc(c23)N1	38	23	-3	-24	12	x
COc1cc(C(=O)Oc2c(OC)cc(C(=S)N3CCOCC3)cc2OC)cc(OC)c1OC	-1	2	-12	7	-12	x
O=C(Nc1ccccc1NC(=O)c1csnn1)c1csnn1	16	13	5	0	x	x
CC(C)Cc1ccc(C(C)C(N)=NCCc2ccccc2)cc1 (stereo unspecified)	31	50*	2	-25	11	1
CCOC(=O)N/N=C/c1c(C)nn(-c2cccc(C(F)(F)F)c2)c1Cl	1	51*	12	-44	35	46
CSc1nc(C)cc(OCC(=O)N/N=C/c2ccccc2O)n1	8	52*	52	-52	65	18
Cc1cc(C(=O)Nc2nc3c(s2)CCCC3)cs1	18	-165	-24	0	14	-97
CCN1CCN(c2ccc(S(=O)(=O)N3CCCCC3)cc2NC(=O)/C=C/c2ccc([N+](=O)[O-])cc2)CC1	-3	52*	-36	-3	4	34
CCc1ccc(-c2cc(C(=O)O)c3ccccc3n2)s1	-10	-12	-75	-78	7	x
CN1CCN(c2ccc(NC(=O)CSc3ccccc3)cc2F)CC1	-17	-155	-70	-159	6	-51
Cc1ccc(C)c(C(=O)CN2C(=O)c3ccccc3S2(=O)=O)c1	6	-14	12	-48	-5	x
CCCOc1ccc(C(=O)NCCCn2ccnc2)cc1	16	-10	-23	22	4	x
CCOC(=O)CSc1nc2cc(C)ccc2cc1C#N	4	-156	-104	-119	-4	-89
SMILES	Calb FLC	Jurkat NFkB inh	Shn3 inh set2	697 NFkB inh	Beta apoptosis	Jurkat NFkB conf
CCc1ccc(Nc2ncc3c(n2)CC(c2ccc(OC)cc2)CC3=O)cc1 (stereo unspecified)	5	-7	10	-5	4	x
CC(=O)OCC1OC(n2ccc3ccccc32)C(OC(C)=O)C(OC(C)=O)C1OC(C)=O (stereo unspecified)	-12	1	12	-6	-4	x
Nc1nc(N)c2cc([N+](=O)[O-])ccc2n1	x	x	-6	x	x	x
O=C(OCCc1cc2ccccc2c(=O)o1)c1cccc(Br)c1	x	-14	11	-3	-4	x
CC1(C)C(C=C(Cl)Cl)C1C(=O)Nc1ccc([N+](=O)[O-])cc1 (stereo unspecified)	x	x	x	x	96*	x
COc1c(Br)cc([N+](=O)[O-])c(OC)c1C(=O)NC(=O)Nc1cc(Cl)cc(Cl)c1	-1	30	5	-40	x	x
N#C/C(=N\Nc1ccc(F)cc1)C(=N)N1CCCCCC1	24	-194	-49	-181	x	-55
COc1ccc(N2CCc3c(C)nc4c(OC)cc(OC)cc4c32)cc1	-6	51*	33	-24	x	10

Source: PubChem BioAssay (several laboratories)
